Source: paper PMC9911399, “Two distinct binding modes provide the RNA-binding protein RbFox with extraordinary sequence specificity”
Changes are numbered by the printed parent chain; changes in the protein carry UniProt numbers. Over roughly 16,000 sequences, “ka relative to ugcaugu” has its median near 0.096; the highest 2% begin near 0.35. The entries come from a sample that favours the highest values as a whole.

T1: RBFOX1 RRM RbFoxmut (Fox-RRM*) (Homo sapiens, UniProt Q9NWB1 109-208, R118D;E147R;N151S;E152T)
T1 sequence: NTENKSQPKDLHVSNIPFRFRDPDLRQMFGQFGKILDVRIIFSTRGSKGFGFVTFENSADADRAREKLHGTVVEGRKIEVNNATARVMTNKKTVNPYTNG

B1: CACAAUA (DNA:RNA)
RNA: GGGAGACCGGAAUUCAGAUUGUCCCACAAUAUUAAAUCCCGUCGUAGCCACCA
DNA 1: CAATCTGAATTCCGGTCTCCC
DNA 2: TGGTGGCTACGACGGGATT
B2: GGCAUCU (DNA:RNA)
RNA: B1 RNA with C25G, A26G, A29U, U30C, A31U
DNA 1: CAATCTGAATTCCGGTCTCCC
DNA 2: TGGTGGCTACGACGGGATT
B3: GGUAUCU (DNA:RNA)
RNA: B1 RNA with C25G, A26G, C27U, A29U, U30C, A31U
DNA 1: CAATCTGAATTCCGGTCTCCC
DNA 2: TGGTGGCTACGACGGGATT
B4: CGUCAUC (DNA:RNA)
RNA: B1 RNA with A26G, C27U, A28C, A31C
DNA 1: CAATCTGAATTCCGGTCTCCC
DNA 2: TGGTGGCTACGACGGGATT
B5: GGGCAUC (DNA:RNA)
RNA: B1 RNA with C25G, A26G, C27G, A28C, A31C
DNA 1: CAATCTGAATTCCGGTCTCCC
DNA 2: TGGTGGCTACGACGGGATT
B6: GUUAAUC (DNA:RNA)
RNA: B1 RNA with C25G, A26U, C27U, A31C
DNA 1: CAATCTGAATTCCGGTCTCCC
DNA 2: TGGTGGCTACGACGGGATT
B7: GGAGAUC (DNA:RNA)
RNA: B1 RNA with C25G, A26G, C27A, A28G, A31C
DNA 1: CAATCTGAATTCCGGTCTCCC
DNA 2: TGGTGGCTACGACGGGATT
B8: GGGUAUC (DNA:RNA)
RNA: B1 RNA with C25G, A26G, C27G, A28U, A31C
DNA 1: CAATCTGAATTCCGGTCTCCC
DNA 2: TGGTGGCTACGACGGGATT
B9: GGGAAUC (DNA:RNA)
RNA: B1 RNA with C25G, A26G, C27G, A31C
DNA 1: CAATCTGAATTCCGGTCTCCC
DNA 2: TGGTGGCTACGACGGGATT
B10: CGGAAUC (DNA:RNA)
RNA: B1 RNA with A26G, C27G, A31C
DNA 1: CAATCTGAATTCCGGTCTCCC
DNA 2: TGGTGGCTACGACGGGATT
B11: CGUAAUC (DNA:RNA)
RNA: B1 RNA with A26G, C27U, A31C
DNA 1: CAATCTGAATTCCGGTCTCCC
DNA 2: TGGTGGCTACGACGGGATT
B12: CGGUAUC (DNA:RNA)
RNA: B1 RNA with A26G, C27G, A28U, A31C
DNA 1: CAATCTGAATTCCGGTCTCCC
DNA 2: TGGTGGCTACGACGGGATT
B13: CGGCAUC (DNA:RNA)
RNA: B1 RNA with A26G, C27G, A28C, A31C
DNA 1: CAATCTGAATTCCGGTCTCCC
DNA 2: TGGTGGCTACGACGGGATT
B14: UUGGUAC (DNA:RNA)
RNA: GGGAGACCGGAAUUCAGAUUGUCCUUGGUACUUAAAUCCCGUCGUAGCCACCA
DNA 1: CAATCTGAATTCCGGTCTCCC
DNA 2: TGGTGGCTACGACGGGATT
B15: CGUCAGG (DNA:RNA)
RNA: B1 RNA with A26G, C27U, A28C, U30G, A31G
DNA 1: CAATCTGAATTCCGGTCTCCC
DNA 2: TGGTGGCTACGACGGGATT
B16: ACUGCGG (DNA:RNA)
RNA: B14 RNA with U25A, U26C, G27U, U29C, A30G, C31G
DNA 1: CAATCTGAATTCCGGTCTCCC
DNA 2: TGGTGGCTACGACGGGATT
B17: UAAAUAU (DNA:RNA)
RNA: B14 RNA with U26A, G27A, G28A, C31U
DNA 1: CAATCTGAATTCCGGTCTCCC
DNA 2: TGGTGGCTACGACGGGATT
B18: UCUACGU (DNA:RNA)
RNA: B1 RNA with C25U, A26C, C27U, A29C, U30G, A31U
DNA 1: CAATCTGAATTCCGGTCTCCC
DNA 2: TGGTGGCTACGACGGGATT
B19: AGUUUCU (DNA:RNA)
RNA: B14 RNA with U25A, U26G, G27U, G28U, A30C, C31U
DNA 1: CAATCTGAATTCCGGTCTCCC
DNA 2: TGGTGGCTACGACGGGATT
B20: UAGACCC (DNA:RNA)
RNA: B14 RNA with U26A, G28A, U29C, A30C
DNA 1: CAATCTGAATTCCGGTCTCCC
DNA 2: TGGTGGCTACGACGGGATT
B21: UUGAUUC (DNA:RNA)
RNA: B14 RNA with G28A, A30U
DNA 1: CAATCTGAATTCCGGTCTCCC
DNA 2: TGGTGGCTACGACGGGATT
B22: UUGAAUG (DNA:RNA)
RNA: B1 RNA with C25U, A26U, C27G, A31G
DNA 1: CAATCTGAATTCCGGTCTCCC
DNA 2: TGGTGGCTACGACGGGATT
B23: UUGAAUC (DNA:RNA)
RNA: B14 RNA with G28A, U29A, A30U
DNA 1: CAATCTGAATTCCGGTCTCCC
DNA 2: TGGTGGCTACGACGGGATT
B24: UUGUUGA (DNA:RNA)
RNA: B14 RNA with G28U, A30G, C31A
DNA 1: CAATCTGAATTCCGGTCTCCC
DNA 2: TGGTGGCTACGACGGGATT
B25: UUGAUCC (DNA:RNA)
RNA: B14 RNA with G28A, A30C
DNA 1: CAATCTGAATTCCGGTCTCCC
DNA 2: TGGTGGCTACGACGGGATT
B26: UUGAAAU (DNA:RNA)
RNA: B14 RNA with G28A, U29A, C31U
DNA 1: CAATCTGAATTCCGGTCTCCC
DNA 2: TGGTGGCTACGACGGGATT
B27: UUAAAUG (DNA:RNA)
RNA: B1 RNA with C25U, A26U, C27A, A31G
DNA 1: CAATCTGAATTCCGGTCTCCC
DNA 2: TGGTGGCTACGACGGGATT
B28: UUGAUUG (DNA:RNA)
RNA: B14 RNA with G28A, A30U, C31G
DNA 1: CAATCTGAATTCCGGTCTCCC
DNA 2: TGGTGGCTACGACGGGATT
B29: UUAAAUC (DNA:RNA)
RNA: B1 RNA with C25U, A26U, C27A, A31C
DNA 1: CAATCTGAATTCCGGTCTCCC
DNA 2: TGGTGGCTACGACGGGATT
B30: CCAAUUG (DNA:RNA)
RNA: B1 RNA with A26C, C27A, A29U, A31G
DNA 1: CAATCTGAATTCCGGTCTCCC
DNA 2: TGGTGGCTACGACGGGATT
B31: GUGGUAG (DNA:RNA)
RNA: B14 RNA with U25G, C31G
DNA 1: CAATCTGAATTCCGGTCTCCC
DNA 2: TGGTGGCTACGACGGGATT

Target: T1, RBFOX1 RRM RbFoxmut (Fox-RRM*)
Test: EMSA; HiTS-Eq, 1 nM pool, 10 min; buffer printed only for the single-RNA assays: 10 mM Tris pH 7.5, 150 mM NaCl, 3.4 mM EDTA, 0.001% NP-40, 30 C
Details: tags: His6 N-terminal (pET28a); label: 5' 32P
Outline: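 These values rest on relative association constants, computed from read-count changes of each RNA species versus the control reaction and normalised to the cognate motif. Reads came from free RNA recovered by 8% native PAGE after purified RbFox RRM (wild type or mutant) at increasing concentrations was equilibrated for 10 min in 50 µL with 1 nM of a 5′-radiolabelled pool with 7 randomized nucleotides and DNA-annealed flanks.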

| Binder | binding signal |
| --- | --- |
| B1 | 0.084 KA relative to UGCAUGU |
| B2 | 0.27 KA relative to UGCAUGU |
| B3 | 0.206 KA relative to UGCAUGU |
| B4 | 0.0997 KA relative to UGCAUGU |
| B5 | 0.396 KA relative to UGCAUGU |
| B6 | 0.0571 KA relative to UGCAUGU |
| B7 | 0.155 KA relative to UGCAUGU |
| B8 | 0.409 KA relative to UGCAUGU |
| B9 | 0.494 KA relative to UGCAUGU |
| B10 | 0.436 KA relative to UGCAUGU |
| B11 | 0.0673 KA relative to UGCAUGU |
| B12 | 0.245 KA relative to UGCAUGU |
| B13 | 0.261 KA relative to UGCAUGU |
| B14 | 0.144 KA relative to UGCAUGU |
| B15 | 0.113 KA relative to UGCAUGU |
| B16 | 0.0963 KA relative to UGCAUGU |

| Binder | binding signal |
| --- | --- |
| B17 | 0.0636 KA relative to UGCAUGU |
| B18 | 0.118 KA relative to UGCAUGU |
| B19 | 0.0838 KA relative to UGCAUGU |
| B20 | 0.0507 KA relative to UGCAUGU |
| B21 | 0.196 KA relative to UGCAUGU |
| B22 | 1.17 KA relative to UGCAUGU |
| B23 | 0.374 KA relative to UGCAUGU |
| B24 | 0.0998 KA relative to UGCAUGU |
| B25 | 0.0834 KA relative to UGCAUGU |
| B26 | 0.0963 KA relative to UGCAUGU |
| B27 | 0.0888 KA relative to UGCAUGU |
| B28 | 0.381 KA relative to UGCAUGU |
| B29 | 0.0555 KA relative to UGCAUGU |
| B30 | 0.0976 KA relative to UGCAUGU |
| B31 | 0.181 KA relative to UGCAUGU |
